Records with an inconclusive call do not appear. Activity calls are given as the source filed them. Calls follow the shape of the dose curve; as a rule, active = well fitted cell-killing curve with a large enough effect; inconclusive = small, poorly fitted or top-dose-only effect; inactive = flat fitted curve, though single readings scatter.
Test: Confirmation and Secondary Assay for Modulators of Hemoglobin Beta Chain Splicing at IVS2 654 locus: Cytotoxicity
Conditions: HBB IVS2-654 splicing reporter cells
Text: NIH Chemical Genomics Center [NCGC]
NIH Molecular Libraries Screening Centers Network [MLSCN]
PI Name: Dr. Ryszard Kole
Modulation of Alternative Splicing as Therapy
Abnormal splicing is associated with a number of diseases, including cancer and genetic diseases such as cystic fibrosis, muscular dystrophy and beta-thalassemia. Alteration of disease associated splicing patterns provides a promising target for treatment. […] Mutations in the second intron of the b-globin gene at positions 654 or 705 are clinically relevant and cause mis-splicing which results in an out of frame gene product.
Examination of toxicity of select compounds in EGFP-654 HeLa Cells
HeLa cell lines were stably transfected with a construct in which the EGFP (enhanced green fluorescent protein) cDNA was interrupted by the second intron of the beta-globin gene (IVS2-654). The ISV2 intron contains mutations which cause mis-splicing of EGFP and premature termination of EGFP which results in a nonfluorescent protein product. […] Expression of the transgene was driven by the CMV promoter. Compounds, and related structures identified in the primary screen as potential splicing modulation were examined for their effects on cell toxicity in this follow up assay .
NCGC Assay Protocol Summary:
Toxicity Screening. Freshly thawed HeLa EGFP-654 cells were seeded in 5 ul of optimem media (Invitrogen) containing 2 % fetal calf serum (Hyclone) and 1x penicillin/streptomycin (Invitrogen) at a concentration of 500 cells per well in 1536-well plates. Cells were incubated overnight at 37C in 5% CO2. The next day, cells were treated with DMSO, 500 nM antisense ISV2 654 PNA control oligo, or library compound and allowed to grow at 37C in 5% CO2 for 2 days. Cells were treated with 5 ul/well of freshly prepared ATPlite (Perkin Elmer) and cells were allowed to lyse at room temperature for 5 minutes. Luminescence was captured on an Viewlux CCD imager (Perkin Elmer) using a 15 second integration time and cell death was measured by comparing compound treatments to DMSO treatment (no cell death). […]

Row | SMILES | Potency
1 | O=c1[nH]cc(F)c(=O)[nH]1 | 12.6 µM (active)
2 | [Cl-].[Cl-].[Hg+2] | 0.398 µM (active)
3 | CC(=O)[O][Hg][c]1ccccc1 | 12.6 µM (active)

— PubChem BioAssay AID931 (National Center for Advancing Translational Sciences (NCATS), 2007)
